Sampled rows, rich in hits. Any-hit rate of the full collection: about 10%.
HP1b chromo inh: HP1-beta chromodomain-methylated histone interaction inhibition; P83916; AlphaScreen HP1-beta / biotin-H3K9me3 peptide binding; Potency, µM (doses to about 114 µM), inactives show at the highest dose activity change, negative = inhibition, actives largely listed as inhibitors; actives 0.56% (n = 390,000); note: potency is the fitted concentration of half-maximal effect; nearly all actives have a fitted effect of over 70% in size
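Compound inhibition of the preformed complex between 50 nM HP1-beta and 50 nM biotinylated H3K9me3 peptide was read by AlphaScreen. Buffer was PBS pH 7.4 with 0.01% Tween-20. Incubations ran 30 min at room temperature, with 10 ug/mL donor/acceptor beads.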
Six1-Eya2 inh: inhibitors of human Six1/Eya2 interaction; activity change, % (no concentration beside the values); AlphaScreen GST-Six1/His-Eya2 binding, biochemical; hits give low values; actives 0.56% (n = 360,000); Q15475+O00167; AID 651725; in the data active = activity change below about -65%; inconclusive = mostly about -30% to -63%; note: % is set by controls: 0 for no effect and ±100 for the full control effect
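GST-Six1 + His-Eya2 (5X stock: 250/500 nM); Tris pH 8.0, 300 mM NaCl, 0.05% BSA, 0.02% Tween 20; GSH donor/Ni acceptor beads; 1 h 37 °C dark; AlphaScreen readout.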
CtBP-E1A inh: blocks the CtBP interaction with E1A; AlphaScreen GST-E1A/His-CtBP binding, 1536-well; hits give low values; activity change, % (test concentration not listed); actives 0.49% (n = 340,000); AID 651724; in the data active = activity change below about -65%; inconclusive = mostly about -30% to -63%; note: % is set by controls: 0 for no effect and ±100 for the full control effect
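GST-E1A and His-tagged CtBP (125 nM each as 5X stock) were preincubated with pin-transferred compound for 2 h at 37 °C in the dark, then glutathione donor and nickel acceptor beads were added for 1 h before AlphaScreen reading.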
JMJD2A Tudor: JMJD2A Tudor domain (human) inhibition. actives 4.4% (n = 390,000). AlphaScreen JMJD2A-Tudor / H3K4me3 peptide binding. Potency, µM (titrated, usually from 114 µM), for inactives: top-dose activity change, negative = inhibition, hits mostly inhibitors. O75164; note: potency is the fitted concentration of half-maximal effect; % is set by controls: 0 for no effect and ±100 for the full control effect; nearly all actives have a fitted effect of over 50% in size
BAZ2B block: inhibitors of human BAZ2B bromodomain; actives 4.4% (n = 360,000); Potency, µM (series often up to 114 µM), for the others: at the highest dose activity change, negative = inhibition, most hits filed as inhibitors; AlphaScreen BAZ2B-H3K14Ac peptide displacement; note: potency is the fitted concentration of half-maximal effect; % is set by controls: 0 for no effect and ±100 for the full control effect; nearly all actives have a fitted effect of over 60% in size
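AlphaScreen displacement: compounds (up to 110uM) incubated 30 min at room temperature with a preformed 50 nM BAZ2B/50 nM biotinylated H3K14Ac peptide complex in PBS pH 7.4 with Tween-20. Donor and acceptor beads at 10 ug/mL final added, 20 min light-protected before reading.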
G9a block: blocks human histone lysine methyltransferase G9a. AID 504332. Q96KQ7. actives 8.8% (n = 350,000). G9a H3K9 monomethylation, AlphaScreen, 2 h. Potency, µM (doses to about 102 µM), inactives show at the highest dose activity, negative = inhibition, actives largely listed as inhibitors; note: potency is the fitted concentration of half-maximal effect; % is set by controls: 0 for no effect and ±100 for the full control effect; nearly all actives have a fitted effect of over 75% in size
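Methyltransferase reactions run at room temperature for 2 h (20 nM enzyme, 500 nM biotin-H3K9 peptide, 20 uM SAM) after a 15 min compound preincubation; product detected by AlphaScreen beads and anti-H3K9me1 antibody.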
* hit, by the source's call; ? = inconclusive; · = no result given; ! = not confirmed by another sample; [ ] = dose if it differs, or a comment. Unless noted, calls come from the whole dose curve; as a rule, active = well fitted inhibition curve with a large enough effect; inconclusive = small, poorly fitted or top-dose-only effect; inactive = no such curve, though single readings can be large or run the other way.

SMILES	HP1b chromo inh	Six1-Eya2 inh	CtBP-E1A inh	JMJD2A Tudor	BAZ2B block	G9a block
Nc1c(C(=O)Nc2cccc(Br)c2)sc2nc3c(cc12)N1CCC3CC1	80.8%	·	·	?	1.6%	12.6µM*
COc1ccccc1CCNCc1ccc(OC)c(OC)c1OC	-34.6%	4.2	-5.0	20µM*	39.8µM*	·
Cc1ccc(/C=C2\C(=O)NC(=S)N(c3ccc(F)cc3)C2=O)o1	-17.5%	5.8	·	50.1µM*	56.2µM*	3.98µM*
O=C1NC(=O)N(c2ccccc2F)C(=O)/C1=C/c1ccc(Sc2nc3ccccc3[nH]2)o1	?	?	2.9	22.4µM*	31.6µM*	6.31µM*
Cc1cccc(-c2nc(CN3C(=O)CN=C(c4ccccc4)c4ccccc43)c(C)o2)c1	-21.0%	·	·	?	22.4µM*	?
NC(CCCCCP(=O)(O)O)C(=O)O (centres undefined)	·	·	·	·	·	5.97µM*
CCOC(=O)c1c(C)n(Cc2ccco2)c2c1cc(O)c1ccccc12	6.8%	-3.6	-2.0	-18.3%	-10.6%	15.8µM*
COc1ccc(NC(=O)C2C3CCC(O3)C2C(=O)O)c(OC)c1 (centres undefined)	0.1%	1.5	-2.1	-35.6%	-15.7%	10µM*
S=c1[nH]nc(C2CC2)n1Cc1ccco1	8.0%	21.7	32.2	22.4µM*	1.4%	2.51µM*
COc1ccc2[nH]c(C)c(CCNCc3cn(C)c4ccccc34)c2c1	-60.4%	?	0.6	3.16µM*	17.8µM*	7.08µM*
O=C(NC1CC1)c1cc(-c2ccco2)nc2ccccc12	17.8µM*	?	-2.3	8.91µM*	10µM*	10µM*
CN1C(=O)/C(=C\c2ccc(N3CCCCCC3)cc2)C(=O)NC1=S	-3.4%	1.5	·	?	?	28.2µM*
O=c1[nH]c(=S)[nH]c(O)c1N=Nc1ccc(SC(F)F)cc1	-22.6%	-23.4	-12.8	-25.0%	-30.6%	44.7µM*
Cn1c(O)c(C(c2ccccn2)c2c(O)n(C)c(=S)n(C)c2=O)c(=O)n(C)c1=S	6.5%	?	-29.3	3.98µM*	5.01µM*	3.98µM*
CCCCC/C=C\C/C=C\C/C=C\C/C=C\CCCC(=O)NCCc1ccc(O)c(O)c1	·	·	·	·	·	11.2µM*
O=c1[nH]c(O)c(C=Nc2ccccc2Sc2ccccc2)c(=O)[nH]1	54.9%	7.9	8.1	-10.0%	-10.1%	?
C(=C\c1ccccc1)/CN1CCN(CCOC(c2ccccc2)c2ccccc2)CC1	·	·	·	·	·	11.2µM*
C[C@@H]1Cc2c(Cl)cc(C(=O)N[C@@H](Cc3ccccc3)C(=O)O)c(O)c2C(=O)O1	·	·	·	·	·	3.3%[59 µM]
C=C[C@]12CN(C)[C@H]3C1[C@@]1(C(=O)Nc4ccccc41)[C@H]1C[C@H]2[C@H]3CO1	·	·	·	·	·	27.3%[21.5 µM]
O=C(Nc1nc2c(s1)CCCC2)C1CCCN1C(=O)c1cccs1 (centres undefined)	18.4%	-3.3	-1.8	-18.0%	-31.3%	?
C=CCN1CCc2cccc3c2C1Cc1ccc(O)c(O)c1-3 (centres undefined)	·	·	·	·	·	0.355µM*
Cc1nn(-c2ccccc2)c2c1P(=O)(O)/C(=C1\N(C)c3ccccc3C1(C)C)C=N2	36.5%	7.3	13.6	-16.8%	-7.7%	?
Cc1csc(N2CCc3ccccc32)n1	50.9%	-2.6	3.5	-10.7%	-7.2%	-7.0%[59 µM]
C[C@H]1O[C@H]1P(=O)(O)O	61.4%	5.1	8.4	-14.5%	9.7%	21.0%
COc1ccc(N2C(=O)NC(=O)/C(=C/c3cccc(OC(=O)c4cccs4)c3)C2=O)cc1Cl	2.4%	-1.7	-12.2	-13.4%	79.4µM*	10µM*
SMILES	HP1b chromo inh	Six1-Eya2 inh	CtBP-E1A inh	JMJD2A Tudor	BAZ2B block	G9a block
COC(=O)C(O)(c1ccc(N(C)C(=O)c2cccs2)cc1)C(F)(F)F (centres undefined)	-1.3%	17.2	-12.8	22.4µM*	-8.5%	-7.2%
CCC1(Oc2ccccc2)C(=O)NC(=O)NC1=O	33.9%	0.1	7.4	-13.1%	·	·
COc1ccc(C2CC(c3c(O)n(CCc4ccccc4)c(=O)[nH]c3=O)=NN2)cc1OC (centres undefined)	38.0%	-67.6*	-25.8	-29.2%	22.4µM*	56.2µM*
Cc1cccc(N2C(=O)NC(=O)/C(=C/c3ccc([N+](=O)[O-])o3)C2=O)c1	?	?	-22.0	20µM*	22.4µM*	?
CC(C)N1CCN(Cc2cccc([N+](=O)[O-])c2)CC1	?	0.7	8.2	0.891µM*	50.1µM*	3.55µM*
CN1CCCCC1c1ccc(-c2cccnc2)nc1 (centres undefined)	31.8%	2.7	1.6	-17.7%	?	-117.5%[59 µM]
C=C1[C@@H]2C[C@@]3([C@H]1O)[C@H]1C[C@@H]4[C@@]5(C)CC[C@H](O)[C@]4([C@H]1N(CC)C5)[C@H]3C[C@H]2O	·	·	·	·	·	21.1%[21.5 µM]
NC(Cn1ccc(=O)c(O)c1)C(=O)O (centres undefined)	·	·	·	·	·	4.8%[2.33 µM]
Clc1ccccc1CN1CCNCC1	43.9%	2.3	0.6	4.8%	7.6%	·
C=CCOc1ccc(CC2C(=O)N(C)C(=O)N(C)C2=O)cc1	-6.8%	-11.9	-1.8	-13.4%[57.1 µM]	12.2%	-47.2%[12.7 µM]
Cn1c(-c2ccccc2)c(P(=S)(c2ccccc2)c2ccccc2)c2ccccc21	·	·	·	-15.0%	·	·
C=CCn1c(O)c(N=Nc2c(C)n(C)n(-c3ccccc3)c2=O)c(=O)[nH]c1=S	9.8%	-91.1*	-86.9*	25.1µM*	7.08µM*	0.794µM*
Cc1ccccc1-n1nc(C)c2c1NC(=O)CSC2c1ccc(N(C)C)cc1 (centres undefined)	36.4%	·	·	-0.7%	0.9%	-33.8%[59 µM]
O=C(Oc1ccccc1)N1CCC2(CC1)CCN(C(c1ccccc1)c1ccccc1)CC2	·	·	·	·	·	3.9%[12.7 µM]
CN1CCN(c2ccc(NC(=O)Oc3ccccc3)cc2)CC1	-0.7%	-3.3	-3.9	-22.6%	-1.1%	3.55µM*
COc1ccc(N2C(=O)/C(=C/c3cc(C)n(-c4ccc(C)cn4)c3C)C(=O)NC2=S)c(OC)c1	-12.2%	-6.0	·	39.8µM*	?	31.6µM*

Bioassay records deposited in PubChem by National Center for Advancing Translational Sciences (NCATS).
